Reference: PubChem BioAssay (Tox21)
Inconclusive results are not listed. A call without a number means that no potency is given here. Some structures have more than one record in an assay (separate samples or runs), and their calls can disagree. The source made the active and inactive calls. Unless noted, calls follow the shape of the full dose curve.

Assays:
[1] = Nuclear factor erythroid 2-related factor 2/antioxidant responsive element (Nrf2/ARE) small molecule agonists: qHTS cell viability counter screen in human keratinocytes (AID 1919968; active = well fitted curve in the direction sought with a large enough effect in the repeat runs; an effect the other way counts as inactive or inconclusive; also: nearly all actives have a fitted effect of over 55% in size)
Procedure, shortened: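 Seed 1,500 KeratinoSens cells per well, then incubate 5 h at 37 C/5% CO2. Add compounds in DMSO and incubate 23 h. Add CellTiter-Fluor, wait 1 h and read fluorescence.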

[2] = target: Gonadotropin-releasing hormone receptor (Homo sapiens) (UniProt P30968); test: Human gonadotropin-releasing hormone receptor (GnRHR) small molecule agonists, calcium flux assay in GnRHR-HEK293 cells (AID 1920063); also: nearly all actives have a fitted effect of over 35% in size
Gonadotropin-releasing hormone receptor (Homo sapiens), sequence (P30968 whole entry, looked up): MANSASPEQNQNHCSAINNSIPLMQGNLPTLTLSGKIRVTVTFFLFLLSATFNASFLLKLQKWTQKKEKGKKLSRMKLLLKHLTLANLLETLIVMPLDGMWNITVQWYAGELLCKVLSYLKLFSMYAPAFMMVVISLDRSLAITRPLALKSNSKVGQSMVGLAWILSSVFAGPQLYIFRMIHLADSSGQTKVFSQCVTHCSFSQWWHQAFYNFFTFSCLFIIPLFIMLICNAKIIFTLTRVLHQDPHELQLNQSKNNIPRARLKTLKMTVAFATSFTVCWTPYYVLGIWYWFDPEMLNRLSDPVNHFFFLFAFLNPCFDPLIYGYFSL
Procedure, shortened: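 Cells: HEK293 stably expressing human GnRHR. Steps: overnight (18 h) culture, 1 h calcium dye loading at 37 C, compound addition, kinetic fluorescence read at 480/540 nm. Each compound tested at 15 concentrations in triplicate.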

[3] = target: KiSS-1 receptor (Homo sapiens) (UniProt Q969F8); test: Human kisspeptin (KISS1R) small molecule agonists, calcium flux assay in KISS1R-HEK293 cells (AID 1920064; active = well fitted curve in the direction sought with a large enough effect in the repeat runs; an effect the other way counts as inactive or inconclusive)
KiSS-1 receptor (Homo sapiens), sequence (Q969F8 whole entry, looked up): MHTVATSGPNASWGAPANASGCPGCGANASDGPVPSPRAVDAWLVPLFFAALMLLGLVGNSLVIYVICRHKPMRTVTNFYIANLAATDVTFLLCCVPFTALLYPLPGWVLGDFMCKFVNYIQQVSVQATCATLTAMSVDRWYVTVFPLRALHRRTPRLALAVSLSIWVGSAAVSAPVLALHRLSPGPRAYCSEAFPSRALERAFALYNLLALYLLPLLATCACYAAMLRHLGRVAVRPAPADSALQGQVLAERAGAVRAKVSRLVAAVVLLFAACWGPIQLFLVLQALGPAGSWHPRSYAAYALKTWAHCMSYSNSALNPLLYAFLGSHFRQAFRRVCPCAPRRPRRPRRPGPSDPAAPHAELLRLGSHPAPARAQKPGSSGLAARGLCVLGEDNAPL
Procedure, shortened: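 Cells plated and incubated 18 h; dye added, 1 h at 37 C; compounds in DMSO pinned in; signal read at 480/540 nm every second for 3 min. Each compound tested at 15 concentrations in triplicate.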

[4] = G protein-coupled receptor (GPCR) small molecule agonists, calcium flux assay: HEK293 wild type cell line counter screen (AID 1920065)
Procedure, shortened: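 Counter-screen of the Tox21 10K library for non-specific calcium release: dye-loaded cells received compounds in DMSO and were monitored by kinetic fluorescence (480/540 nm, 3 min). Fifteen concentrations, run in triplicate.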

[5] = p53 small molecule agonists, cell-based qHTS assay with human liver microsomes: qHTS cell viability counter screen (AID 1963579); also: nearly all actives have a fitted effect of over 45% in size
Procedure, shortened: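 After the 460/530 nm beta-lactamase read, CellTiter-Glo was added to the same wells and luminescence measured after 30 min at room temperature, giving viability of p53RE-bla cells treated 16 h with compounds plus microsomes and NADPH.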

[6] = p53 small molecule agonists, cell-based qHTS assay with rat liver microsomes: qHTS cell viability counter screen (AID 1963580); also: nearly all actives have a fitted effect of over 45% in size
Procedure, shortened: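 In HCT-116 cells carrying a p53 response element-bla reporter, compounds were metabolically activated in situ by rat liver microsomes with NADPH over 16 h. Cell ATP content then served as the cytotoxicity measure.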

[7] = p53 small molecule agonists, cell-based qHTS assay: qHTS cell viability counter screen (AID 1963581); also: nearly all actives have a fitted effect of over 45% in size
Procedure, shortened: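 Cells: HCT-116 with p53 response element-driven beta-lactamase. Treatment: 16 h, 37 C, compounds in DMSO. Read: CellTiter-Glo luminescence after 30 min RT.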

[8] = target: 5-hydroxytryptamine receptor 2A (Homo sapiens) (UniProt P28223); test: 5-hydroxytryptamine receptor 2A (HTR2A) small molecule antagonists, cell-based qHTS assay (AID 1963586); also: nearly all actives have a fitted effect of over 45% in size
5-hydroxytryptamine receptor 2A (Homo sapiens), sequence (P28223 whole entry, looked up): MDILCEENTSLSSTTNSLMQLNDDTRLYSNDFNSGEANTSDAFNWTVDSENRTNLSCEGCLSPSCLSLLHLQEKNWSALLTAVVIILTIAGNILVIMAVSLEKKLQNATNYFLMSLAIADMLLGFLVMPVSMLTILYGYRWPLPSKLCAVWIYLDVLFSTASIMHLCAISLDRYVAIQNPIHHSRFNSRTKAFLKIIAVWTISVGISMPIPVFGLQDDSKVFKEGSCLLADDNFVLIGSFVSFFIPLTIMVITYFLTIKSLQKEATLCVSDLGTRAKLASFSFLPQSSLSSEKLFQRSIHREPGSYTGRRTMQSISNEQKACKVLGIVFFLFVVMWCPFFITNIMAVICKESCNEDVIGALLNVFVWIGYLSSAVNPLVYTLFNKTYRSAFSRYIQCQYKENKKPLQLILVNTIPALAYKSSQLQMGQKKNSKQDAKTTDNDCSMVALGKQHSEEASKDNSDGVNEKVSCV
Procedure, shortened: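 Antagonist-mode intracellular calcium assay: DOI (4 nM) added after 5 min compound pre-incubation at room temperature to dye-loaded HTR2A-CHO cells. Fluorescence followed for 3 min, sampled every second.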

[9] = target: 5-hydroxytryptamine receptor 2A (Homo sapiens) (UniProt P28223); test: 5-hydroxytryptamine receptor 2A (HTR2A) small molecule agonists, cell-based qHTS assay (AID 1963587); also: nearly all actives have a fitted effect of over 30% in size; also: potency is read from the fitted curve at half-maximal effect
Procedure, shortened: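 HTR2A-CHO cells, plated 18 h at 37 C/5% CO2, dye-loaded 1 h at 37 C; compounds in DMSO added by pin tool (agonist mode). Intracellular calcium flux read as kinetic fluorescence on FDSS over 2 min at 1 s intervals.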

[10] = target: Muscarinic acetylcholine receptor M1 (Homo sapiens) (UniProt P11229); test: Cholinergic receptor muscarinic 1 (CHRM1) small molecule antagonists, cell-based qHTS assay (AID 1963588); also: nearly all actives have a fitted effect of over 40% in size
Muscarinic acetylcholine receptor M1 (Homo sapiens), sequence (P11229 whole entry, looked up): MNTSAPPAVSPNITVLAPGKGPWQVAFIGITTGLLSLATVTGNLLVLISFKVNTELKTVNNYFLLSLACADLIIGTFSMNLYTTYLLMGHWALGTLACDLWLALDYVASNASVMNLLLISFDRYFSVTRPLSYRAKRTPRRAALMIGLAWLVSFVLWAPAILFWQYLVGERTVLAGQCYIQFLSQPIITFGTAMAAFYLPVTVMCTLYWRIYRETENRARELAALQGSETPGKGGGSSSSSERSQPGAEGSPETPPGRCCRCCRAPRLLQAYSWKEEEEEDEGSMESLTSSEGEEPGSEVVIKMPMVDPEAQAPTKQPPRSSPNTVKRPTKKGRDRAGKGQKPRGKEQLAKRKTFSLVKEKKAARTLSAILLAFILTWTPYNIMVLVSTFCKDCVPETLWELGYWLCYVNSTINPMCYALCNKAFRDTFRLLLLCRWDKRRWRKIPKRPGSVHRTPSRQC
Procedure, shortened: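 CHRM1-CHO calcium-flux assay, antagonist mode. Cells were seeded 18 h, dye-loaded 1 h at 37 C and given compound for 5 min at RT, then acetylcholine was added at 50nM. FDSS fluorescence was read 3 min; 15 concentrations, three runs.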

[11] = target: Muscarinic acetylcholine receptor M1 (Homo sapiens) (UniProt P11229); test: Cholinergic receptor muscarinic 1 (CHRM1) small molecule agonists, cell-based qHTS assay (AID 1963589); also: nearly all actives have a fitted effect of over 35% in size
Procedure, shortened: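 Agonist-mode qHTS in CHO cells stably carrying human muscarinic M1. Intracellular calcium is tracked by fluorescence every second after compound transfer; each compound runs at 15 concentrations in three independent runs.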

[12] = cAMP Responsive Elements (CRE) small molecule agonists, cell-based qHTS assay (AID 1963590)
Procedure, shortened: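 Agonist mode qHTS in CRE-bla HEK 293T cells: compounds dosed from DMSO for 3 h at 37 C/5% CO2, followed by LiveBLAzer B/G FRET substrate for 2 h at room temperature.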

[13] = cAMP Responsive Elements (CRE) small molecule antagonists, cell-based qHTS assay (AID 1963591; active = well fitted inhibition curve with a large enough effect in the signal ratio in the repeat runs, not every such curve was filed as active; the % refers to the signal ratio)
Procedure, shortened: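 Antagonist mode: test compounds are co-incubated with the adenylyl cyclase activator NKH477 (0.25 uM final) on CRE-bla HEK293T cells for 3 h at 37 °C, followed by LiveBLAzer substrate loading.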

[14] = target: Beta-2 adrenergic receptor (Homo sapiens) (UniProt P07550); test: Adrenergic beta2 receptor (ADRB2) small molecule antagonists, cell-based qHTS assay (AID 1963592); also: series mostly up to about 92 µM; nearly all actives have a fitted effect of over 50% in size
Beta-2 adrenergic receptor (Homo sapiens), sequence (P07550 whole entry, looked up): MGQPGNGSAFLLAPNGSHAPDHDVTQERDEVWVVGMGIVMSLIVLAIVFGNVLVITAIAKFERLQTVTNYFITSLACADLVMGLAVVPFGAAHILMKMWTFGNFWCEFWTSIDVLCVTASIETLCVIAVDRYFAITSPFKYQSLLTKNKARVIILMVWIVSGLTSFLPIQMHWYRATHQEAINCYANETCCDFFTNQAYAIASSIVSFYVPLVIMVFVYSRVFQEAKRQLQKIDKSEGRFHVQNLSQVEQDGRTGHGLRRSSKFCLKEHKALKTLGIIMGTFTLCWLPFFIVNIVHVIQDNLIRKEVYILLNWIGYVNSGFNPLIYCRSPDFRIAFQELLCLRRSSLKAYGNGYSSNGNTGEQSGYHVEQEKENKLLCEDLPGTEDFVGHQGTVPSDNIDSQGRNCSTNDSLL
Procedure, shortened: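 Cells (CHO, stable ADRB2 overexpression) incubated 18-20hr at 37C; compounds added from DMSO; agonist mix (1nM isoproterenol, 100uM IBMX, 25uM Ro-20-1724) added; 0.5hr RT; d2-cAMP and anti-cAMP-cryptate added; 1hr RT; 665/615 nm read.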

[15] = target: Beta-2 adrenergic receptor (Homo sapiens) (UniProt P07550); test: Adrenergic beta2 receptor (ADRB2) small molecule agonists, cell-based qHTS assay (AID 1963593);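 also: CHO cells stably overexpressing human ADRB2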
Procedure, shortened: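 CHO cells stably over-expressing ADRB2 were plated overnight at 37C, then dosed with compounds plus a stimulation mix containing 100uM IBMX and 25uM Ro-20-1724 for 0.5hr at room temperature. cAMP was measured by HTRF competition, 1hr.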

[16] = target: D(2) dopamine receptor (Homo sapiens) (UniProt P14416); test: Dopamine D2 receptor (DRD2) small molecule agonists, cell-based qHTS assay (AID 1963594); also: nearly all actives have a fitted effect of over 35% in size
D(2) dopamine receptor (Homo sapiens), sequence (P14416 whole entry, looked up): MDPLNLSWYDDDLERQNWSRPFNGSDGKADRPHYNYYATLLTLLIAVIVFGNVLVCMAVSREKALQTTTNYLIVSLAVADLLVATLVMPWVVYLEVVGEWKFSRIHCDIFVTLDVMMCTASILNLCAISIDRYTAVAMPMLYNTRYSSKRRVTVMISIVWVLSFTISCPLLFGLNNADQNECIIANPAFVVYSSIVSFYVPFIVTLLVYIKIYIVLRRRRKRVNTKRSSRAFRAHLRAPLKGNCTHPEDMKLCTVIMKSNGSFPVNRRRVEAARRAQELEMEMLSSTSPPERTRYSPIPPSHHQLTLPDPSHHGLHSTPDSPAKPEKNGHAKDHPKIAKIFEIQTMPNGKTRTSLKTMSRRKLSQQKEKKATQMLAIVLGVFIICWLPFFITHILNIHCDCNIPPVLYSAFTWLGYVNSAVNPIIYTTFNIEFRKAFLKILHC
Procedure, shortened: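 HEK293 cells stably expressing DRD2 were cultured 24 h at 37 C, then given Ro20-1724 (0.1 mM final) and compounds for 10 min at room temperature. NKH477 (200nM) was then added for 30 min. cAMP was read by HTRF.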

[17] = target: D(2) dopamine receptor (Homo sapiens) (UniProt P14416); test: Dopamine D2 receptor (DRD2) small molecule antagonists, cell-based qHTS assay (AID 1963595; active = well fitted inhibition curve with a large enough effect in the signal ratio in the repeat runs, with a control signal flat; the % refers to the signal ratio)
Procedure, shortened: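 Human DRD2 antagonist qHTS measuring cAMP by HTRF. The cells are exposed to compound for 10 min, then to NKH477 (200 nM) and quinpirole (12 nM) for 30 min at RT, with Ro20-1724 (0.1 mM) present throughout.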

[18] = p53 small molecule agonists, cell-based qHTS assay with human liver microsomes (AID 1963577);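 also: p53 response element beta-lactamase reporter cells with liver microsomes plus NADPH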
Procedure, shortened: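 Steps: plate p53RE-bla cells, incubate 5 h at 37 C; add compound in DMSO; add microsomes (0.5 mg/mL final) and NADPH (0.5 mg/mL final); incubate 16 h at 37 C; add LiveBLAzer, 2 h RT; read fluorescence.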

[19] = p53 small molecule agonists, cell-based qHTS assay with rat liver microsomes (AID 1963578)
Procedure, shortened: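 Metabolic activation is supplied by rat liver microsomes with NADPH (each 0.5 mg/mL final). p53RE-bla cells incubate with compound 16 h at 37 C; reporter activity is measured by LiveBLAzer fluorescence.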

[20] = p53 small molecule agonists, cell-based qHTS assay (AID 1963582; active = well fitted activation curve with a large enough effect in the signal ratio in the repeat runs, not every such curve was filed as active; the % refers to the signal ratio)
Procedure, shortened: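 Quantitative HTS in p53RE-bla cells: after a 5 h settling period, compounds delivered in DMSO were left on cells for 16 h at 37 C, and reporter induction was measured as fluorescence following 2 h substrate loading.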

SMILES	Potency [1]	Potency [2]	Potency [3]	Potency [4]	Potency [5]	Potency [6]	Potency [7]	Potency [8]	Potency [9]	Potency [10]	Potency [11]	Potency [12]	Potency [13]	Potency [14]	Potency [15]	Potency [16]	Potency [17]	Potency [18]	Potency [19]	Potency [20]
O=C1NS(=O)(=O)c2ccccc21	inactive	inactive	inactive	inactive	inactive	inactive	inactive	inactive	inactive	inactive	inactive	inactive	inactive	inactive	inactive	inactive	inactive			
CC(=O)CC(c1ccccc1)c1c(O)c2ccccc2oc1=O (stereo not drawn)	inactive		inactive	inactive	inactive	inactive						inactive		inactive	inactive	inactive	inactive			
CCCCCCCC(=O)O		inactive	inactive	inactive	inactive	inactive	inactive	inactive	inactive	inactive	inactive	inactive		inactive		inactive	inactive	inactive	inactive	inactive
OC[C@H]1O[C@H](O[C@]2(CCl)O[C@H](CCl)[C@@H](O)[C@@H]2O)[C@H](O)[C@@H](O)[C@H]1Cl		inactive		inactive	inactive	inactive	inactive	inactive	inactive	inactive		inactive	inactive	inactive	inactive	inactive	inactive	inactive	inactive	inactive
O=C(/C=C/C=C/c1ccc2c(c1)OCO2)N1CCCCC1		inactive	inactive		inactive	inactive	inactive		6.18 µM (active) and inactive	inactive	inactive	inactive	inactive	inactive		inactive	inactive	inactive		inactive
CCCCCCCCCCCCCC(=O)O		inactive		inactive	inactive	inactive	inactive	inactive	inactive	inactive	inactive	inactive	inactive	inactive	inactive		inactive		inactive	inactive
CC(C)=CCCC(C)CCO (stereo not drawn)		inactive	inactive		inactive	inactive	inactive		inactive	inactive	inactive	inactive	inactive	inactive		inactive	inactive	inactive	inactive	inactive
